The record followed here is PubChem BioAssay (EPA / NIEHS).

Inconclusive results are not listed. Active and inactive are the calls of the source. How the source made its calls, unless noted: active means hit-call score of the fitted dose curve at least 0.9, where 1 is the maximum; inactive means score below 0.9.

The target in assay [1] is Myc proto-oncogene protein (Homo sapiens) (UniProt P01106). In words: ATG_Myc_CIS: Attagene CIS-FACTORIAL HepG2 Assay for human Myelocytomatosis (Myc) Proto-Oncogene Transcription Factor (AID 2282990). The note with it: HepG2, Attagene cis-reporter transcription factor activity; actives raise or lower the signal. Summed up:
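Transiently transfected HepG2 cells bearing cis-promoter reporter units for endogenous transcription factors; 24 h exposure. Reporter mRNA measured by RT-PCR, 6-FAM primer extension, HpaI cut and capillary electrophoresis; bidirectional fit relative to DMSO.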

Assay [2] is described as follows: ATG_NF_kB_CIS: Attagene CIS-FACTORIAL HepG2 Assay for human Nuclear Factor Kappa B (NF-kB) (AID 2282991). The note with it: HepG2 Attagene cis-factorial NF-kB reporter mRNA; actives raise or lower the signal. The method in brief:
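DMSO served as negative control and baseline for bidirectional curve fitting. Transiently transfected HepG2 cells were dosed for 24 h, then reporter transcripts were measured by RT-PCR with capillary electrophoresis detection.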

Assay [3] can be described thus: ATG_NRF2_ARE_CIS: Attagene CIS-FACTORIAL HepG2 Assay for human Nuclear Factor Erythroid 2 Related Factor 2 (NFR2) response to Antioxidant Response Elements (ARE) (AID 2282992).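 On AC50: reporter mRNA level measured by RT-PCR and capillary electrophoresis fluorescence.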 The note with it: HepG2 Attagene ARE/NRF2 reporter, transcription factor activity; actives raise or lower the signal. The method in brief:
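HepG2 cells transiently transfected with multiplexed cis-regulated reporter transcription units measure endogenous transcription factor activity. Reporter mRNA at 24 h is quantified by RT-PCR, fluorescent labelling and capillary electrophoresis, with bidirectional fitting relative to DMSO.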

A short description of assay [4]: ATG_Oct_MLP_CIS: Attagene CIS-FACTORIAL HepG2 Assay for human Octamer-Binding Transcription Factor (Oct) (AID 2282993). The note with it: HepG2 Attagene cis-factorial Oct reporter, mRNA; actives raise or lower the signal. The method in brief:
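HepG2, transient MRTU transfection, cis promoter elements; 24 h dosing; RT-PCR/CE fluorescence read-out of reporter mRNA; fit both directions vs DMSO.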

Assay [5] has as its target Cellular tumor antigen p53 (Homo sapiens) (UniProt P04637). In words: ATG_p53_CIS: Attagene CIS-FACTORIAL HepG2 Assay for human p53 Transcription Factor (AID 2282994). The note with it: HepG2 p53 cis-element reporter, Attagene mRNA; actives raise or lower the signal. The method in brief: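 HepG2 cells transiently transfected with multiplexed cis-regulated reporter transcription units read endogenous TF activity. After 24 h compound exposure, reporter mRNA was quantified by RT-PCR, fluorescent labelling, HpaI digestion and capillary electrophoresis; bidirectional fits versus DMSO baseline.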

Assay [6] is described as follows: BSK_3C_uPAR: BioMAP Diversity Plus: 3C Assay for Urokinase-type plasminogen activator receptor (uPAR) Biomarker Activity (AID 2282998). Conditions: BioMAP 3C HUVEC, uPAR biomarker ELISA; actives raise or lower the signal. Summed up: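 A multiplexed primary-cell system built on human umbilical vein endothelium was used, with chemical present for 24 h before reading. Cell-surface uPAR was detected by ELISA; signal change in either direction counted against DMSO.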
On the technique in general: In an ELISA, binding on a coated surface is turned into a signal by an enzyme label.

Assay [7] in a line: BSK_3C_VCAM1: BioMAP Diversity Plus: 3C Assay for Vascular cell adhesion molecule 1 (VCAM1) Biomarker Activity (AID 2282999). Conditions: BioMAP 3C HUVEC, VCAM1 ELISA, cytokine-stimulated; actives raise or lower the signal. Summed up:
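Human umbilical vein endothelial cells (3C system), biomarker read by ELISA 24 h after dosing; bidirectional fit against DMSO baseline. Cytotoxicity tracked by SRB total-protein staining in parallel cultures at biomarker time.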

Assay [8] in a line: BSK_4H_Eotaxin3: BioMAP Diversity Plus: 4H Assay for Eotaxin 3 Biomarker Activity (AID 2283000).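 On outcome: CCL26 protein level quantified by ELISA in parallel with SRB cytotoxicity check.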 The note with it: primary human endothelial cells (HUVEC); actives raise or lower the signal. Summed up:
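Endothelial primary cells (human umbilical vein) exposed to compound for 24 h. ELISA detection of Eotaxin-3.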

Assay [9] deals with human Peroxisome Proliferator-activated Receptor delta (PPARd), PPARD (gene 5467) (UniProt Q03181). The assay is described as follows: ATG_PPARd_TRANS: Attagene TRANS-FACTORIAL HepG2 Assay for human Peroxisome Proliferator-activated Receptor delta (PPARd) (AID 2283002; active means hit-call score of the fitted dose curve at least 0.9, where 1 is the maximum). Summed up: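 HepG2 cells transiently transfected with GAL4-UAS multiplexed reporter units driven by exogenous chimeric NR-GAL4 proteins; 24 h compound exposure. Reporter mRNA measured by RT-PCR, 6-FAM primer extension, HpaI digestion and capillary electrophoresis; gain of signal fitted relative to DMSO.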
Sequence of human Peroxisome Proliferator-activated Receptor delta (PPARd), PPARD (gene 5467) (Q03181 whole entry, looked up, the tested form may be a part): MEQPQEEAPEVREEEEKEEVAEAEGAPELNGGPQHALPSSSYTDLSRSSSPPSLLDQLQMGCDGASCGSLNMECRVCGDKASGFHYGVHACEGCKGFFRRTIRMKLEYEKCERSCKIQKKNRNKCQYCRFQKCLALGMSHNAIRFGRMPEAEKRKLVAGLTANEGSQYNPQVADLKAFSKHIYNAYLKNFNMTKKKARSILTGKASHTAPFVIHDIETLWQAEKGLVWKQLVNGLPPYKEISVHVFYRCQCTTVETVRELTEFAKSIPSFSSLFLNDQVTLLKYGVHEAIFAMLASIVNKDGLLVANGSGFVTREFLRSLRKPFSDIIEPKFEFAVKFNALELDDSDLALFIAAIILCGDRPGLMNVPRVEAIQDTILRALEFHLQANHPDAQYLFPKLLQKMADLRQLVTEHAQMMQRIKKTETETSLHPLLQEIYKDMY

Read-out in assay [10]: Intercellular Adhesion Molecule 1 (ICAM1), ICAM1 (gene 3383)
In words: BSK_3C_ICAM1: BioMAP Diversity Plus: 3C Assay for Intercellular Adhesion Molecule 1 (ICAM1) Biomarker Activity (AID 2283003). Conditions: primary human endothelial cells (HUVEC); actives raise or lower the signal. Summed up: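 Human vascular endothelial primary cells, 3C conditions, 24 h treatment. ICAM-1 by ELISA.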

The target of assay [11] is human Retinoic Acid Receptor beta (RARb), RARB (gene 5915) (UniProt P10826). In words: ATG_RARb_TRANS: Attagene TRANS-FACTORIAL HepG2 Assay for human Retinoic Acid Receptor beta (AID 2283004; active means hit-call score of the fitted dose curve at least 0.9, where 1 is the maximum). Summed up:
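HepG2, transient MRTU transfection, NR–Gal4 chimera, 24 h treatment; RT-PCR plus CE fluorescence detection of reporter mRNA; gain of signal vs DMSO.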

A short description of assay [12]: BSK_3C_Proliferation: Cell Proliferation Assessment in the BioMAP Diversity Plus: 3C Assay (AID 2283006).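 On AC50: potency may reflect either rise or fall in cell number versus DMSO.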 The note with it: primary human endothelial cells (HUVEC). Summed up:
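Proliferation of human vascular endothelial primary cells after 48 h dosing, quantified as SRB-stained protein at 560 nm relative to DMSO.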

Assay [13] deals with Nuclear receptor subfamily 1 group I member 2 (Homo sapiens) (UniProt O75469). In words: ATG_PXR_TRANS: Attagene TRANS-FACTORIAL HepG2 Assay for human Pregnane X Receptor (PXR) (AID 2283008; active means hit-call score of the fitted dose curve at least 0.9, where 1 is the maximum). The method in brief:
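HepG2 cells transiently transfected with multiple reporter units, here a PXR-GAL4 chimera driving a GAL4-UAS reporter; 24 h compound exposure. Reporter mRNA measured by RT-PCR, FAM labelling and capillary electrophoresis; gain of signal fitted against DMSO baseline.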

The target of assay [14] is human Retinoic Acid Receptor gamma (RARg), RARG (gene 5916) (UniProt P13631). In words: ATG_RARg_TRANS: Attagene TRANS-FACTORIAL HepG2 Assay for human Retinoic Acid Receptor gamma (RARg) (AID 2283009; active means hit-call score of the fitted dose curve at least 0.9, where 1 is the maximum). The method in brief:
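HepG2, RARg-GAL4 TRANS system, 24 h exposure; reporter mRNA by RT-PCR + CE fluorescence; increase over DMSO.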

A short description of assay [15]: BSK_3C_TissueFactor: BioMAP Diversity Plus: 3C Assay for Tissue Factor Biomarker Activity (AID 2282997). Conditions: BioMAP 3C HUVEC, tissue factor biomarker readout; actives raise or lower the signal. Summed up: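 Values derive from bidirectional curve fitting against DMSO of Tissue Factor ELISA signals, taken 24 h after dosing primary human umbilical vein endothelial cells.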

Assay [16] addresses Retinoic acid receptor alpha (Homo sapiens) (UniProt P10276). The assay is described as follows: ATG_RARa_TRANS: Attagene TRANS-FACTORIAL HepG2 Assay for human Retinoic Acid Receptor alpha (RARa) (AID 2283005; active means hit-call score of the fitted dose curve at least 0.9, where 1 is the maximum). Summed up: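 HepG2 transiently transfected with multiplex GAL4-UAS reporter units including a human RARa–GAL4 chimera; 24 h compound exposure. Reporter mRNA quantified by RT-PCR, 6-FAM labeling and capillary electrophoresis; gain of signal versus DMSO.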

The target of assay [17] is human RAR-related Orphan Receptor beta (RORb), RORB (gene 6096) (UniProt Q92753). In words: ATG_RORb_TRANS: Attagene TRANS-FACTORIAL HepG2 Assay for human RAR-related Orphan Receptor beta (RORb) (AID 2283010; active means hit-call score of the fitted dose curve at least 0.9, where 1 is the maximum). Summed up: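 In this TRANS-format test, human HepG2 cells express chimeric NR-Gal4 fusion proteins driving GAL4-UAS reporters. After 24 h dosing, reporter transcripts are measured by fluorescent RT-PCR/capillary electrophoresis, with DMSO as negative control.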
Sequence of human RAR-related Orphan Receptor beta (RORb), RORB (gene 6096) (Q92753 whole entry, looked up, the tested form may be a part): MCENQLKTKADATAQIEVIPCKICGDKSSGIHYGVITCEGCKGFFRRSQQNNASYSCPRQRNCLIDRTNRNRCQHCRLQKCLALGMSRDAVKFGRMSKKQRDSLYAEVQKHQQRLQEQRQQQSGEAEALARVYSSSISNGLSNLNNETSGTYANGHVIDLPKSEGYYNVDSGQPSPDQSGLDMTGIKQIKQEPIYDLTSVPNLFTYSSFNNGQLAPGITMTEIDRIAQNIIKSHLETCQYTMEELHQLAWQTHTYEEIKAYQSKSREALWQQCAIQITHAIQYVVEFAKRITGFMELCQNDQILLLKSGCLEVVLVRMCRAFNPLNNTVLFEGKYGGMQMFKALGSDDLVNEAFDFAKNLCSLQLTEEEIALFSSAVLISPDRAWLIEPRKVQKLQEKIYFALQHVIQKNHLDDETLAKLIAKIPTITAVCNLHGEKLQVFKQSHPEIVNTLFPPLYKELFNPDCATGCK

In assay [18] the target is human RAR-related Orphan Receptor gamma (RORg), RORC (gene 6097) (UniProt P51449). The assay is described as follows: ATG_RORg_TRANS: Attagene TRANS-FACTORIAL HepG2 Assay for human RAR-related Orphan Receptor gamma (RORg) (AID 2283011; active means hit-call score of the fitted dose curve at least 0.9, where 1 is the maximum). The method in brief:
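Activity is scored as increase in GAL4-UAS reporter mRNA over DMSO, detected by fluorescent RT-PCR and capillary electrophoresis in HepG2 cells transiently expressing a RORg-Gal4 chimera, 24 h after dosing.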

Assay [19] concerns the target Peroxisome proliferator-activated receptor gamma (Homo sapiens) (UniProt P37231). The assay is described as follows: ATG_PPARg_TRANS: Attagene TRANS-FACTORIAL HepG2 Assay for human Peroxisome Proliferator-activated Receptor-gamma (PPARg) (AID 2283007; active means hit-call score of the fitted dose curve at least 0.9, where 1 is the maximum). The method in brief:
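Chimeric NR-Gal4 transactivation is measured in transiently transfected HepG2 cells by reporter mRNA induction at 24 h. Detection uses RT-PCR with fluorescent labelling and capillary electrophoresis; DMSO defines baseline.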

Sequence of Nuclear receptor subfamily 1 group I member 2 (Homo sapiens) (O75469 whole entry, looked up, the tested form may be a part): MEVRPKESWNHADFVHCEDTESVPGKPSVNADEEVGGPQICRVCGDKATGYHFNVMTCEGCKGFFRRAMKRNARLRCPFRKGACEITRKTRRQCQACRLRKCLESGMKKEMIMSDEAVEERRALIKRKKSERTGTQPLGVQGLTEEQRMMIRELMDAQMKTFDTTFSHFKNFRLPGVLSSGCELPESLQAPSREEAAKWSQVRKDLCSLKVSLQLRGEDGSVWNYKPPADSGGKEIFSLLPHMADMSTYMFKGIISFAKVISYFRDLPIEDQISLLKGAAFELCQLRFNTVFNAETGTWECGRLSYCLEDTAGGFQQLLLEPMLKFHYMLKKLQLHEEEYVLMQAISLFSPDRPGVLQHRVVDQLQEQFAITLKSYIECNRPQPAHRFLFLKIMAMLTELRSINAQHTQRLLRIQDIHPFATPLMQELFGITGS
Sequence of Myc proto-oncogene protein (Homo sapiens) (P01106 whole entry, looked up): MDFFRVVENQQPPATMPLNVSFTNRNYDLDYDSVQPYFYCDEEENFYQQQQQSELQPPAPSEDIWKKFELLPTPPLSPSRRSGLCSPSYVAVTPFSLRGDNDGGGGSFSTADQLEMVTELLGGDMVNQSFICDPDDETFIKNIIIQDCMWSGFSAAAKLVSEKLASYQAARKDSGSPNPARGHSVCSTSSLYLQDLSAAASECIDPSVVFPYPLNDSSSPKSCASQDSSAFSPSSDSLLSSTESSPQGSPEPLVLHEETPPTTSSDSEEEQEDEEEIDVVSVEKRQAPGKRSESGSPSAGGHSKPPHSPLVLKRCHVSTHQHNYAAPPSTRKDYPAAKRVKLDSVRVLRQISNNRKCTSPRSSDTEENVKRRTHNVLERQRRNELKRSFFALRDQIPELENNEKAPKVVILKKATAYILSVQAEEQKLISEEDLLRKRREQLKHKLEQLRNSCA
Sequence of Cellular tumor antigen p53 (Homo sapiens) (P04637 whole entry, looked up): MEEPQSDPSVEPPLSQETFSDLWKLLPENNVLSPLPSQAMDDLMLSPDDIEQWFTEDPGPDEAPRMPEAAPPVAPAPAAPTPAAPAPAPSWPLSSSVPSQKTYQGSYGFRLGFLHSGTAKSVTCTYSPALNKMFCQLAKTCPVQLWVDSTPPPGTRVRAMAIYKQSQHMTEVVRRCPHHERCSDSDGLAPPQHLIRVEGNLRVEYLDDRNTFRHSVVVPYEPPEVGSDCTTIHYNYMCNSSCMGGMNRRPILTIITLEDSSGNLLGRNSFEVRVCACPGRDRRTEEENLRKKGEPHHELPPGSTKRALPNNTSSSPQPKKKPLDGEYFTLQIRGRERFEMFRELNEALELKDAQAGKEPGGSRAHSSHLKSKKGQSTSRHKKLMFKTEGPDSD
Sequence of human Retinoic Acid Receptor gamma (RARg), RARG (gene 5916) (P13631 whole entry, looked up, the tested form may be a part): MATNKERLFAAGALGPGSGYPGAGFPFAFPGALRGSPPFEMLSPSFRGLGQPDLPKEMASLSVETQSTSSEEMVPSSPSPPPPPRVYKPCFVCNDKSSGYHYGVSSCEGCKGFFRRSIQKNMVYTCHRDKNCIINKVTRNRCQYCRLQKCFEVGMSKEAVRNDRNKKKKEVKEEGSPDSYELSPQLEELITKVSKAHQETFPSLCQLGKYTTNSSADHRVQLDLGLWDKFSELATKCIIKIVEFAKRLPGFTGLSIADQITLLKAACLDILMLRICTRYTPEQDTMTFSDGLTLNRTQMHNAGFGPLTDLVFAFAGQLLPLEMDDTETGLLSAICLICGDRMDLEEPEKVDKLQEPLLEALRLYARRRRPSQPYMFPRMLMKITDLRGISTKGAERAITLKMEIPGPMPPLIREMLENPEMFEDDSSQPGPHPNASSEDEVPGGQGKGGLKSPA
Sequence of human Retinoic Acid Receptor beta (RARb), RARB (gene 5915) (P10826 whole entry, looked up, the tested form may be a part): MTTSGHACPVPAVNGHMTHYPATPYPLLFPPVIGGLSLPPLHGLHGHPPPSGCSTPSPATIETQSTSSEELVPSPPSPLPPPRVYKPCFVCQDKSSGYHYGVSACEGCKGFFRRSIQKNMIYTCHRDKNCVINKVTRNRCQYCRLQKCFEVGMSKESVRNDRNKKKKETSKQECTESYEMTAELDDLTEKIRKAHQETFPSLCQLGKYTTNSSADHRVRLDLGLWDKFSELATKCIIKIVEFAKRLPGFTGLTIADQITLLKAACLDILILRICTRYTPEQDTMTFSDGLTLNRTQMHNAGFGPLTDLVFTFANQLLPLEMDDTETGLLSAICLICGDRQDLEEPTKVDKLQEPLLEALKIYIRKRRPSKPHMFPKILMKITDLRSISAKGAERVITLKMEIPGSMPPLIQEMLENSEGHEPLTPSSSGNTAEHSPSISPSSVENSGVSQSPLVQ
Sequence of Retinoic acid receptor alpha (Homo sapiens) (P10276 whole entry, looked up, the tested form may be a part): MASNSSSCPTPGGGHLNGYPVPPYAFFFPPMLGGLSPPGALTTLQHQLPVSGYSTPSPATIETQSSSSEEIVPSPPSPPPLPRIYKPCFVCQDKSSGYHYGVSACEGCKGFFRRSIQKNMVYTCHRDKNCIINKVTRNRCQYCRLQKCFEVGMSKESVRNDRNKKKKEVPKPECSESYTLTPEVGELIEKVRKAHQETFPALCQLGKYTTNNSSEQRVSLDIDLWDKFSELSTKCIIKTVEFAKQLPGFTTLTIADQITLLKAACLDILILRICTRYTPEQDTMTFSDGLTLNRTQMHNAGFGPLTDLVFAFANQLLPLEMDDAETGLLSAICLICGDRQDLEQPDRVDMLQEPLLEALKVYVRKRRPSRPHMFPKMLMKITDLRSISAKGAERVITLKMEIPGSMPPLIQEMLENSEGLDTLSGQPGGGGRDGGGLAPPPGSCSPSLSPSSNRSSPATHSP
Sequence of human RAR-related Orphan Receptor gamma (RORg), RORC (gene 6097) (P51449 whole entry, looked up, the tested form may be a part): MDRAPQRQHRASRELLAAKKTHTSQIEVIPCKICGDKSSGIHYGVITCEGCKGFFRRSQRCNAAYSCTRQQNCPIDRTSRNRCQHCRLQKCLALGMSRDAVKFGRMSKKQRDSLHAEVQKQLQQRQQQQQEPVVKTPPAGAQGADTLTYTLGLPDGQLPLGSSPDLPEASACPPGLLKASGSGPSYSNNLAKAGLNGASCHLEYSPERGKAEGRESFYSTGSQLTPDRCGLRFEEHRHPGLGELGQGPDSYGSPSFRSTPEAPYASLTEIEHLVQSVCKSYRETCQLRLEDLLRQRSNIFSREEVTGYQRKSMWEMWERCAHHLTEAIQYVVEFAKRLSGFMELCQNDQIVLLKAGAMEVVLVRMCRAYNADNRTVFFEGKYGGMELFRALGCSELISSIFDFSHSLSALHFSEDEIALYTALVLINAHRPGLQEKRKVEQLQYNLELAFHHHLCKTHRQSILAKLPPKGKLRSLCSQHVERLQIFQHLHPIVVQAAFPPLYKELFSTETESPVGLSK
Sequence of Peroxisome proliferator-activated receptor gamma (Homo sapiens) (P37231 whole entry, looked up, the tested form may be a part): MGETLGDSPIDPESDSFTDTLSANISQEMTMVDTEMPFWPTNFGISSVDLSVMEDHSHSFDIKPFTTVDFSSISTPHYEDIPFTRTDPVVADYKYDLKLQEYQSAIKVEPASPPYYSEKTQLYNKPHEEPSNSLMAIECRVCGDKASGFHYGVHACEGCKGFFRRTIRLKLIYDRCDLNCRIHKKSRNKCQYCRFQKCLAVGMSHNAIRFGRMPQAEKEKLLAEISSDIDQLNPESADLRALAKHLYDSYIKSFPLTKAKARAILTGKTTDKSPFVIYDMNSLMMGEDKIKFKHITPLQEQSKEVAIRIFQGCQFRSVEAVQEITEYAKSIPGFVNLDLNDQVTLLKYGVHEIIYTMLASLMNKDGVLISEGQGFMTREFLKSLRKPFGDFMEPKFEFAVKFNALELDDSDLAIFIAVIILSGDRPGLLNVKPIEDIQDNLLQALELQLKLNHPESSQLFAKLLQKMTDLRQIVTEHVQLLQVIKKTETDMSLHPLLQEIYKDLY

In general, AC50 refers to the concentration at which the activity in the assay is half-maximal. On to `CN(C)c1ccc(Cc2ccc(N(C)C)cc2)cc1`, for which the compound was called inactive in assay [1], in assay [5], in [6], in [7], in assay [8] and in assay [10]. In addition, the compound was classed as inactive in [11], in assay [13] and in assay [14]. Also, the AC50 in [2] is 37.9 µM (active); in assay [3], 78.2 µM (active); in assay [4], 56.7 µM (active); in assay [9], 58.5 µM (active); in [12] it was 13.4 µM (active).
Consider `Cc1ccc(C)c(O)c1`, for which the compound was classed as inactive in assay [1], in assay [3], in [4], in assay [5], in [15] and in assay [6]. In addition, the outcome in assay [8], in assay [9], in assay [10], in [11], in assay [16] and in assay [12] was inactive. The outcome in assay [13], in assay [14] and in assay [17] was inactive.
For `CN(C)c1ccc(N=NS(=O)(=O)O)cc1`, the outcome in assay [1], in assay [5], in assay [6], in assay [8], in assay [9] and in [10] was inactive. Also, the result in assay [12] and in [13] was inactive. Also, the AC50 was 54 µM (active) in assay [3], 130 µM (active) in assay [4] and 5.79 µM (active) in [15].
Consider `C[C@](N)(Cc1ccc(O)c(O)c1)C(=O)O`, for which the compound was called inactive in [1], in [2], in assay [3], in assay [4], in assay [15] and in assay [6]. Also, the outcome in [8], in [9], in assay [10], in assay [11] and in [12] was inactive.
As to `Cc1ccc(S(=O)(=O)O)cc1C`, the compound was called inactive in assay [1], in assay [3], in assay [4], in assay [5], in [15] and in [6]. In addition, the result in assay [7], in [8], in assay [9], in assay [10], in [11] and in assay [16] was inactive. Further, the result in [12] and in [13] was inactive.
As for `Clc1nc(Cl)c(Cl)c(Cl)c1Cl`, the compound was called inactive in assay [1], in [4], in assay [5], in [15], in assay [6] and in [8]. In addition, the compound was called inactive in assay [9], in assay [10], in [11], in assay [14] and in assay [18]. For the same compound, the values for the AC50 in [3], in [7] and in [12] were 11.2 µM (active), 16.5 µM (active) and 20 µM (active), respectively.
In the case of `O=C(O)c1cccc(N(Cc2cccnc2)c2ccc(OC(F)F)c(OC(F)F)c2)c1`, the outcome in [1], in assay [3], in assay [6], in [7], in assay [9] and in assay [10] was inactive. For the same compound, the result in assay [11], in assay [12] and in [14] was inactive. Besides, the AC50 is 27.7 µM (active) in [2]; 14.7 µM (active) in assay [15]; 12.9 µM (active) in assay [8]; 6.66 µM (active) in [19]; 11.1 µM (active) in assay [13].
